Bioassay records from PubChem.
Most compounds without a hit are left out; they make up all but 12% or so of the library.
BAZ2B inh: blocks human BAZ2B; AlphaScreen BAZ2B-H3K14Ac peptide displacement; Q9UIF8; hit rate 4.4% among 360,000; Potency, µM (top dose mostly 114 µM), inactives show top-dose activity change, negative = inhibition, actives largely listed as inhibitors; further: on the % scale 0 is the no-effect control and ±100 the full control effect; nearly all actives have a fitted effect of over 60% in size
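In this displacement format the biotinylated H3(5-23) peptide acetylated at Lys14 serves as ligand at 50 nM, with BAZ2B at 50 nM in PBS pH 7.4 containing 0.01% Tween-20. Donor and acceptor beads are 10 ug/mL final.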
HP1b binding inh: blocks HP1-beta chromodomain binding to methylated histone tails; P83916; AID 540317; hit rate 0.56% among 390,000; AlphaScreen HP1-beta / biotin-H3K9me3 peptide binding; Potency, µM (titrated, usually from 114 µM), inactives show top-dose activity change, negative = inhibition, most hits filed as inhibitors; further: nearly all actives have a fitted effect of over 70% in size
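HP1-beta protein (50 nM final) preincubated 30 min at room temperature with biotinylated H3(1-18)K9me3 peptide (50 nM) in PBS pH 7.4, 0.01% Tween-20, then compound added for 30 min. AlphaScreen streptavidin donor/nickel chelate acceptor beads (10 ug/mL final), 30 min dark, luminescence read.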
G9a block: G9a (human) methyltransferase inhibition; Q96KQ7; G9a H3K9 monomethylation, AlphaScreen, 2 h; Potency, µM (series often up to 102 µM), without a hit: at the highest dose activity, negative = inhibition, actives largely listed as inhibitors; hit rate 8.8% among 350,000; AID 504332; further: on the % scale 0 is the no-effect control and ±100 the full control effect; nearly all actives have a fitted effect of over 75% in size
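Chemiluminescent proximity detection of H3K9 monomethylation, read after 10 min bead incubation in the dark. Reaction: 20 nM G9a, 500 nM biotin-H3K9 peptide, 20 uM SAM cofactor, 2 h, room temperature, following 15 min enzyme-compound preincubation.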
JMJD2A Tudor: blocks the human JMJD2A Tudor domain | O75164 | Potency, µM (doses to about 114 µM), inactives show at the highest dose activity change, negative = inhibition, most hits filed as inhibitors | hit rate 4.4% among 390,000 | AlphaScreen JMJD2A-Tudor / H3K4me3 peptide binding; further: on the % scale 0 is the no-effect control and ±100 the full control effect; nearly all actives have a fitted effect of over 50% in size
Sfp PPTase inh: inhibitors of Bacillus subtilis Sfp phosphopantetheinyl transferase | hit rate 3.5% among 310,000 | AID 1490 | Potency, µM, without a hit: largest response in the series, negative = inhibition, actives largely listed as inhibitors | Biochemical Sfp PPTase activity, qHTS;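 further: the enzyme is Sfp with the accession as filed and its product quenches rhodamine fluorescence; 0% = enzyme reaction without inhibitor and -100% = no enzyme wells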
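Sfp 15 nM + cpd, 15 min RT; start w/ rhodamine-CoA 5 uM, BHQ-2-YbbR 12.5 uM (final); 50 mM Hepes pH 7.6, 10 mM MgCl2, 0.01% NP-40, 0.01% BSA; read 525/598 nm at 0 and 30 min.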
Active calls of the source: *; ? = inconclusive; · = not tested or not shown; [ ] = remark or other dose. The call rests on the fitted dose curve; in most records, active means well fitted curve in the direction sought with a large enough effect; inconclusive means small, poorly fitted or top-dose-only effect, or another doubt; inactive means no such curve, though single readings can be large; an effect the other way counts as inactive or inconclusive. Potency means the concentration at half of the fitted maximal effect.

SMILES	BAZ2B inh	HP1b binding inh	G9a block	JMJD2A Tudor	Sfp PPTase inh
COc1ccc(N2CCN(C(=O)COC(=O)CCOc3cc(C)ccc3C)CC2)cc1	-26.3%	-35.6%	10µM*	-9.6%	·
CCCC(=O)Nc1c2c(nc3ccccc13)N(c1ccccc1)CC2	13.4%	32.5%	-3.5%	13.0%	27.7%
COc1ccc(-c2cn3c(C)c(C(=O)N4CCc5ccccc5C4)sc3n2)cc1	?	-6.4%	35.5µM*	?	-9.1%
COc1ccc(C(=O)COC(=O)CNC(=O)C2CCCCC2)c(OC)c1	-8.7%	13.5%	-2.5%	-22.2%	5.0%
CCOc1ccc(N=Nc2ccc(O)c3ncccc23)cc1	?	-8.4%	39.8µM*	?	12.1%
c1ccc(CSc2nnc(-c3ccco3)o2)cc1	0.7%	17.2%	38.4%	0.3%	12.6%
CCN(CC#CCC1(O)c2ccccc2-c2ccccc21)CCO	?	-3.7%	-11.3%[0.0925 µM]	89.1µM*	89.1µM*
Cc1ccc(/C=c2/sc3nnc(-c4ccccc4Cl)n3c2=O)o1	39.8µM*	-34.8%	11.2µM*	22.4µM*	12.6µM*
NC(=O)CN1CCN(c2nc(-c3ccc(F)cc3)cs2)CC1	-5.2%	-30.4%	1.2%	-9.9%[11.4 µM]	3.7%
Cc1ccc([N+](=O)[O-])c(OCCCN2CCC(Cc3ccccc3)CC2)c1	·	?	·	20µM*	·
N/C(=N\OC(=O)c1ccc(=O)n(Cc2ccc(Cl)cc2)c1)c1ccccn1	-7.1%	58.4%	6.3%	-8.2%	-0.9%
COc1ccc(-c2sc3ccc(OC)cc3c2C#CCCO)cc1	0.4%	45.8%	35.5µM*	-7.0%	-23.2%
Cc1ccc(C(=O)CSc2nnc(C(C)C)n2C)cc1C	2.0%	6.5%	·	-2.0%[57.1 µM]	12.0%
CCN(C(=O)CSc1nnc(Cn2nnc3ccccc32)o1)c1nc(C)cs1	15.4%	-3.9%	?	-2.6%	20µM*
Cc1noc(NS(=O)(=O)c2ccc(N/C=C\C(=O)c3cccc4ccccc34)cc2)c1C	50.1µM*	?	?	?	79.4µM*
Cc1cc2c(n1-c1ccc(C(=O)O)cc1)CCCCC2	12.6µM*	·	7.94µM*	·	-13.0%
Cn1c(CNS(=O)(=O)c2ccc(Cl)cc2)n[nH]c1=S	8.8%	32.9%	?	6.31µM*	-1.3%
COc1cc(OC)cc(N(C(=O)c2ccco2)C(C(=O)NC2CCCC2)c2ccc(N(C)C)cc2)c1 (centres undefined)	?	-19.6%	22.4µM*	?	5.6%
Cc1cccc(NC(=O)CN2CCN(CC(=O)Nc3cccc(C)c3)CC2)c1	6.1%	17.0%	50.1µM*	-16.6%	19.7%
Cc1c(NC(=O)C(CC(=O)O)NCc2ccco2)c(=O)n(-c2ccccc2)n1C (centres undefined)	50.1µM*	-7.5%	?	5.01µM*	-11.3%
NC(=O)NNc1ccccc1	·	·	-19.4%[59 µM]	·	11.0%
S=C(NCCc1ccccn1)NC1CC2CCC1C2 (centres undefined)	2.8%	24.6%	0.4%	-6.1%	6.2%
CCOC(=O)c1nc(Nc2ccc(C)cc2)c2ccccc2n1	1.2%	42.0%	-33.1%[59 µM]	-3.8%	2.2%
O=C(NC1CC(=O)N(c2ccc(F)cc2)C1)N1CCN(C(=O)c2ccco2)CC1 (centres undefined)	11.6%	11.0%	16.2%[0.501 µM]	-8.9%	·
N=C1c2c(cc(=O)n3c2[nH]c2ccccc23)CN1CCN1CCOCC1	·	10.4%	35.5µM*	-17.4%	2.5%
SMILES	BAZ2B inh	HP1b binding inh	G9a block	JMJD2A Tudor	Sfp PPTase inh
Cc1ccc(OCCNC(=O)c2cccc(S(=O)(=O)N3CCN(C)CC3)c2)cc1	11.4%	28.2%	-0.4%[12.7 µM]	-8.1%	·
C/C(=N\Nc1ccc([N+](=O)[O-])cc1[N+](=O)[O-])c1ccc(-n2nncc2C(C)(C)C)cc1	?	?	7.08µM*	?	-10.0%
COc1ccc(N2CCN(Cc3nc4ccccc4n3C)CC2)cc1	?	-10.5%	?	?	0.6%
O=C(O)COn1c(-c2ccccc2)nc2ccc([N+](=O)[O-])cc21	50.1µM*	10.6%	44.7µM*	?	25.5%
CCOC(=O)N1CCN(c2cc(N3CCOCC3)c(F)cc2[N+](=O)[O-])CC1	-31.7%	-5.1%	?	-25.6%	6.3%
COc1ccc(CN2CCCCCC2)cc1Br	?	?	31.6µM*	3.55µM*	0.1%
CCN1CC=C2C(C#N)=C(N)C(C#N)(C#N)C(c3cc(Cl)ccc3Cl)C2C1 (centres undefined)	?	0.5%	?	13.7%[11.4 µM]	-14.9%
Fc1cccc(CSc2ccc(-c3ccc4c(c3)OCO4)nn2)c1	2.2%	33.4%	-9.6%	-4.7%	-16.3%
COc1ccccc1C(=O)N1N=C(c2ccc(NS(C)(=O)=O)cc2)CC1c1cccs1 (centres undefined)	?	47.4%	2.5%	-15.4%	4.4%
O=C(Oc1cc(Cl)ccc1Cl)c1ccc(N2CCOCC2)c([N+](=O)[O-])c1	?	?	?	35.5µM*	-3.2%
Cc1onc(-c2ccccc2)c1C(=O)Nc1sc2c(c1C#N)CCC2	?	?	?	50.1µM*	-82.8%
CCN(Cc1nc(-c2ccc(OC)c(OC)c2)no1)C(=O)c1ccoc1C	-1.9%	-10.3%	-5.0%	-17.7%	7.1%
COc1ccc(-n2nnnc2CNC(=O)c2ccc(S(=O)(=O)N3CCOCC3)cc2)cc1	7.4%	11.8%	-7.5%[0.501 µM]	-10.7%	·
COc1ccc(N/C(=C(/C(Cl)=C(Cl)Cl)[N+](=O)[O-])n2nnc3ccccc32)cc1OC	56.2µM*	·	14.1µM*	·	20µM*
CCOc1ccc(CSC(CC(=O)O)C(=O)O)cc1 (centres undefined)	79.4µM*	47.0%	·	-4.2%	-6.1%
Cc1csc(Cn2c(CN(C)C)nc3ccccc3c2=O)n1	-10.6%	16.3%	-35.6%[12.7 µM]	-19.5%	22.4%
O=C(CN1C2=NCCCN2c2ccccc21)c1cccc(Br)c1	6.0%	?	?	?	-22.5%
FC(F)(F)c1cccc(OCc2nnc3n2CCC3)c1	-4.9%	23.6%	46.7%	-18.5%	-14.4%
COc1cccc(-n2c(SCC(=O)Nc3nnc(C)s3)nc3c([nH]c4ccccc43)c2=O)c1	2.2%	26.0%[57 µM]	3.1%[59 µM]	50.1µM*	·
CCOC(=O)c1c(NC(=O)C(Sc2ccccc2)c2ccccc2)sc(C(=O)N(C)C)c1C (centres undefined)	-5.0%	9.0%	24.8%[59 µM]	-31.0%	-8.0%
CCNC(=S)/N=C(\N)Nc1nc(C)c2cc(C)ccc2n1	11.2µM*	12.3%	?	?	2.8%
NC(=O)CSc1nnc2ccc(-c3ccc(F)cc3)nn12	-22.3%	13.8%	-14.2%	-24.3%[11.4 µM]	-16.3%
Cc1n[nH]c(=O)nc1N/N=C/c1ccco1	25.1µM*	14.4%	-39.6%	?	39.8µM*
CC1CCCC(C)N1C(=O)CSc1nc(N)cc(N)n1 (centres undefined)	-12.7%	?	13.3%	?	7.0%
CCOC(=O)c1sc2nc(SCC(=O)N(CC)CC)n(CCCN3CCCC3=O)c(=O)c2c1C	79.4µM*	36.0%	15.4%[59 µM]	-21.1%	?
Cc1ccc(C(=O)/C=C/c2ccc3c(c2)OCCO3)c(O)c1	?	?	39.8µM*	31.6µM*	-27.5%
CCN(CC)c1ccc(/C=N/N2CCN(c3ccccc3OC)CC2)cc1	31.6µM*	14.1µM*	8.91µM*	31.6µM*	-22.1%
COc1cccc(C(=O)Nc2ccc3nc(SCc4ccc(C)cc4)sc3c2)c1	-16.1%	81.3%	5.0%[59 µM]	3.0%	·
COCc1ccc(-c2c(-c3cccc(OC)c3)sc3ccc(OC)cc23)cc1	-1.8%	92.9%	5.6%[0.501 µM]	35.5%	·
